# AID inhibitor – inhibitors of human activation induced cytidine deaminase. AID deamination FRET fluorescence, UDG-coupled, 4 h. AID 1347428. Potency, µM (highest dose often 115 µM), hits mostly inhibitors. actives 0.32% (n = 91,000); note: nearly all actives have a fitted effect of over 25% in size
# Target sequence (Q9GZX7 whole entry, looked up): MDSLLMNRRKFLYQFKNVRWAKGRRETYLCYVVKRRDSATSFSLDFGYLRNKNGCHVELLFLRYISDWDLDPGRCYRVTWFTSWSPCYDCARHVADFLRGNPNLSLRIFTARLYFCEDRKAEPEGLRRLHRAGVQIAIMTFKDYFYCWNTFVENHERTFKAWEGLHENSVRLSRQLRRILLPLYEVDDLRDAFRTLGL
# UDG counterscr – UDG inhibition counter-screen; FRET deamination/UDG coupled assay, UDG read, 4 h; Potency, µM (titrated, usually from 115 µM), without a hit: at the top dose activity change, negative = inhibition, hits mostly inhibitors; actives 0.14% (n = 91,000); AID 1347430; note: nearly all actives have a fitted effect of over 65% in size
# * hit, by the source's call; i = inactive; u = inconclusive. Rows were chosen to be rich in hits. Some 0.47% of all compounds tested hit in one or more screens of this group. Calls come from the whole dose curve; as a rule, active = well fitted curve in the direction sought with a large enough effect; inconclusive = small, poorly fitted or top-dose-only effect, or another doubt; inactive = no such curve, though single readings can be large; an effect the other way counts as inactive or inconclusive. % is set by controls: 0 for no effect and ±100 for the full control effect; potency is the fitted concentration of half-maximal effect.
SMILES,AID inhibitor,UDG counterscr
CC12CC[C@H]3[C@@H](CCC4(O)CC(O[N+](=O)[O-])CCC34CO[N+](=O)[O-])C1(O)CCC2C1=CC(=O)OC1 (stereo partly specified),i,3.0%
C1NC2CC3CC1CC(C3)C2,i,-6.6%
O=[N+]([O-])/C=C/c1c[nH]c2ccccc12,i,4.9%
CC12CNCC(C)(CNC1)C2=O,u,50.1µM*
Cc1c(C(c2ccc(O)cc2)c2c(O)c3ccccc3oc2=O)c(=O)n(-c2ccccc2)n1C (stereo unspecified),i,4.3%
O=c1oc2ccccc2c(O)c1C(c1cccc(O)c1)c1c(O)c2ccccc2oc1=O,50.1µM*,-2.8%
NCC(O)c1cc(O)c(O)cc1F (stereo unspecified),50.1µM*,-3.9%
COc1ccc(CN2CCN(C(=O)COc3ccc4ccccc4c3)CC2)cc1,i,0.0%
Cc1ccc(CN(CCc2ccccc2)Cc2ccccc2)o1,i,6.6%
COc1ccc(OC)c(C(c2c(O)c3ccccc3oc2=O)c2c(C)n(C)n(-c3ccccc3)c2=O)c1 (stereo unspecified),i,-3.2%
COc1ccc(-n2c(/C=C\c3ccccc3F)nc3ccccc3c2=O)c(OC)c1,u,79.4µM*
O=c1oc2ccccc2c(O)c1C(c1ccccc1)c1c(O)c2ccccc2oc1=O,44.7µM*,13.5%
Cc1ccc2c(c1)C(SCC(=O)Nc1ccccc1C(=O)O)c1ccccc1O2 (stereo unspecified),i,-13.1%
COc1ccccc1-n1c(/C=C/c2ccccc2)nc2ccccc2c1=O,i,0.0%
CN(C)c1ccc(-[n+]2ccc(-c3cc[n+](-c4ccc(N(C)C)cc4)cc3)cc2)cc1,u,-19.8%

# Compound activity from PubChem BioAssay.
